# From PubChem BioAssay (Tox21)
# Records with an inconclusive call do not appear. A call without a number means that no potency is given here. Unmarked numbers belong to inactive results. Active and inactive are the calls of the source. Calls follow the shape of the dose curve; as a rule, active = well fitted cell-killing curve with a large enough effect in the repeat runs; inconclusive = weak or mixed curves, or effect the other way; inactive = no such curve, though single readings can be large or run the other way.
# Assay: qHTS assay to identify small molecule antagonists of the progesterone receptor (PR) signaling pathway - cell viability counter screen (AID 1346798); also: nearly all actives have a fitted effect of over 50% in size
# Conditions: PR-UAS-bla HEK293T viability, CellTiter-Glo luminescence, 16 h; series mostly up to 92.4 µM
# Excerpt: National Center for Advancing Translational Sciences [NCATS]
# NIH Chemical Genomics Center [NCGC]
# U.S. Environmental Protection Agency [EPA]
# National Institutes of Environmental Health Sciences [NIEHS]
# National Toxicology Program [NTP]
# U.S. Food and Drug Administration [FDA]
# Progesterone receptor (PR), a nuclear hormone receptor, plays an important role in development, metabolic homeostasis and reproduction. It is activated by the steroid hormone progesterone. Endocrine disrupting chemicals (EDCs) and their interactions with steroid hormone receptors like PR causes disruption of normal endocrine function. To identify the compounds that inhibit PR signaling, a PR-UAS-bla GripTite cell line i.e. PR-UAS-bla HEK293T (Invitrogen, Carlsbad, CA, USA) containing a beta-lactamase reporter gene under the control of an UAS response element was used to screen Tox21 10K compound library. The cytotoxicity of the Tox21 compound library against the PR-bla cell line was tested in parallel by measuring the cell viability using CellTiter-Glo assay in the same wells.
# Tox21 Assay Protocol Summary:
# PR-UAS-bla HEK293T cells were dispensed at 3,000 cells/4 uL of assay medium containing 2% charcoal stripped FBS per well into black wall/clear-bottom 1536-well plates using a Multidrop Combi (ThermoFisher Scientific, Waltham, MA) dispenser. After the assay plates were incubated at a 37C and 5% CO2 for 4 hr, 23 nL of compounds dissolved in DMSO, positive controls or DMSO only was transferred to the assay plate by a Pintool station (Kalypsys, San Diego, CA), followed by addition of 1 uL of R5020 in assay medium using a Flying Reagent Dispenser (FRD, Aurora Discovery, San Diego, CA). The plates were incubated at 37C and 5% CO2 for 16 hr. Then 1 uL of LiveBLAzer B/G FRET substrate was added using a Flying Reagent Dispenser, the plates were incubated at room temperature for 2 hours, and fluorescence intensity was measured by an Envision plate reader (PerkinElmer, Shelton, CT). For cell viability readout that measures cytotoxicity, 4 uL/well of CellTiter-Glo reagent was added into the assay plates using a FRD. After 30 min incubation at room temperature, the luminescence intensity in the plates was measured using a ViewLux (PerkinElmer) plate reader.
Structure (SMILES),Potency,"activity change, negative = cytotoxicity"
Cc1ccc2c(c1)OCC(=O)CO2,inactive,
O=P(O)(O)OP(=O)(O)O,inactive,
C[C@@H]1O[C@@H](O[C@@H]2[C@@H](O)[C@H](OCCc3ccc(O)c(O)c3)O[C@H](CO[C@@H]3O[C@H](CO)[C@@H](O)[C@H](O)[C@H]3O)[C@H]2OC(=O)/C=C/c2ccc(O)c(O)c2)[C@H](O)[C@H](O)[C@H]1O,inactive,
CCN1CCc2nc(N)oc2CC1,inactive,
O=S(=O)(O)c1cc(O)c2ccc(Nc3ccccc3)cc2c1,inactive,
COC(=O)C1CC(=O)C(C(=O)OC)CC1=O (stereo not given),,15.1% [at 8.39 µM]
Cc1ccc(S(=O)(=O)O)c(C)c1,inactive,
CCN(C)C(=O)Oc1cccc([C@H](C)N(C)C)c1,inactive,
C[C@H](CCC(=O)O)[C@H]1CC[C@H]2[C@@H]3C(=O)C[C@@H]4CC(=O)CC[C@]4(C)[C@H]3CC(=O)[C@]12C,inactive,
COC(=O)CCc1ccc(OCC(O)CNC(C)C)cc1 (stereo not given),inactive,
O=C(NCC(O)CO)c1c(I)c(C(=O)NCC(O)CO)c(I)c(N(CCO)C(=O)CO)c1I (stereo not given),inactive,
O=C1CC(c2ccc(Cl)cc2)CC(=O)N1,inactive,
COc1ccc2c(c1)C(=O)N(CCc1ccc(S(=O)(=O)NC(=O)NC3CCCCC3)cc1)C(=O)C2(C)C,inactive,
CCOC(=O)c1ncn2c1CN(C)C(=O)c1cc(F)ccc1-2,inactive,
CCOCCOC(=O)/C=C/c1ccc(OC)cc1,inactive,
O=C(O)CCSSCCC(=O)O,inactive,
CCCOC(=O)C(C)O (stereo not given),inactive,
C=C1CC/C=C(\C)CC[C@@H]2[C@@H]1CC2(C)C,inactive,
CC(C)CCCCOC(=O)c1ccccc1C(=O)OCCCCC(C)C,inactive,
COc1cc(NS(=O)(=O)c2ccc(N)cc2)nc(OC)n1,inactive,

Structure (SMILES),Potency,"activity change, negative = cytotoxicity"
CCCCC(CC)COCCO (stereo not given),inactive,
O=C(CCNNC(=O)c1ccncc1)NCc1ccccc1,inactive,
NNc1nnc(NN)c2ccccc12,inactive,
COc1ccc(S(=O)(=O)N2c3ccc(Cl)cc3[C@@](O)(c3ccccc3Cl)[C@H]2C(=O)N2CCC[C@@H]2C(N)=O)cc1OC,inactive,
CC1COc2ccccc2N1 (stereo not given),inactive,
NCCS,inactive,
O=C(O)c1ccc(Cl)cc1Cl,inactive,
OCCCCC(O)CO (stereo not given),inactive,
C=C(C)C(=O)OCC(C)(C)COC(=O)C(=C)C,inactive,
O=C(OCc1ccccc1)C(=O)OCc1ccccc1,inactive,
C[C@@H](Oc1ccc(CNC(=O)c2cccnc2Oc2ccc3c(c2)OCO3)c(F)c1)C(=O)O,inactive,
CC(CO)c1ccccc1 (stereo not given),inactive,
O=C(NCCc1c[nH]c2ccccc12)c1cccnc1,inactive,
CCC(C)(CCC(C)C)C(=O)O (stereo not given),inactive,
C=C(C)C(=O)OCCOP(=O)(O)OCCOC(=O)C(=C)C,inactive,
c1ccc2c(c1)ccc1c3ccccc3ccc21,inactive,
O=C(O)Cc1ccc(Cl)cc1Cl,inactive,
NC(CO)C(=O)NNCc1ccc(O)c(O)c1O (stereo not given),inactive,
Cc1cccc(C)c1OCC(C)N (stereo not given),inactive,
CCCCCCCC/C=C\CCCCCCCC(=O)OCCCC,,0.852% [at 18.9 µM]
